An excerpt weighted towards active compounds, which were near 7.2% of everything screened.
AHR act – AHR activators, primary screen, cell-based, luminescence, luciferase reporter, human; Aryl hydrocarbon receptor (Homo sapiens), P35869; 2.5% of 320,000 active; activation, % at 5 µM; AHR-responsive luciferase reporter cells; AID 2796, 2010; in the data active = activation above about 47%
Target sequence (P35869 whole entry, looked up): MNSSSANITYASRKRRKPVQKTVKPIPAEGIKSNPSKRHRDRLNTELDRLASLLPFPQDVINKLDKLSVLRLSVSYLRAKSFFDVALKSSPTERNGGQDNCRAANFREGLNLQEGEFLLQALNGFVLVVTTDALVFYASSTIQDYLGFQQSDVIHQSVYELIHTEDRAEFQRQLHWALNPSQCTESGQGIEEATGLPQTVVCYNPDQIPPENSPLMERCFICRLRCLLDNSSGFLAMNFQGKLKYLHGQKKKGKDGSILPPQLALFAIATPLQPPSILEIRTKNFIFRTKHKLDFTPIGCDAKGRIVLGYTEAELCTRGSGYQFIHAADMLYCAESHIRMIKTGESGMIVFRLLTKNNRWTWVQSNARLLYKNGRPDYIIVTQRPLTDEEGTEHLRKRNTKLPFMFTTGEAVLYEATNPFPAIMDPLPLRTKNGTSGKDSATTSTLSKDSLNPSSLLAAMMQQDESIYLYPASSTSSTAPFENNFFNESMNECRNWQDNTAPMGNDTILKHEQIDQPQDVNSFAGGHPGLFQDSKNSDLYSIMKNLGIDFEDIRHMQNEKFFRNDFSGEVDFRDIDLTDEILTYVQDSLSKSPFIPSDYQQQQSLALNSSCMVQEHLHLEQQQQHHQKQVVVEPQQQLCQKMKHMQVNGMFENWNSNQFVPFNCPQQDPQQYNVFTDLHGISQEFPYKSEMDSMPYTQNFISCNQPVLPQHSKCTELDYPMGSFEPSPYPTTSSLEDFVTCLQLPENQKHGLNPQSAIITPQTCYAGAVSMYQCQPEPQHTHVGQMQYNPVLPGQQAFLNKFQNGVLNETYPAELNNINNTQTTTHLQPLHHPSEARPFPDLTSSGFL
VLA-4 inh – inhibition in human VLA-4 binding assay, primary screen, VLA-4 allosteric modulator project, MLPCN library, flow cytometry, VLA-4 expressing cells. Integrin alpha-4 (Homo sapiens), P13612. ligand binding flow cytometry. inhibition, % (about 7 µM as worked out from the volumes in the protocol). 0.2% of 330,000 active; in the data active = inhibition above about 50%
SUMO Mot1 rescue – yeast Mot1-301 growth rescue at high temperature, primary screen, SUMOylation pathway inhibitor project, S. cerevisiae, ATP luminescence, 38.5C; 1% of 320,000 active; growth rescue, % at 18.8 µM; S. cerevisiae Mot1-301 growth rescue; percent above DMSO median, 100 means doubled;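 active = every valid replicate shows activation above 250% relative to neutral control wells; inactive = the rest, any valid replicate at or below 250%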
Bfl-1 A1 inh – caspase 3/7 activation in MEF A1-2A-BIM cells, primary screen, A1 inhibitor project, cell-based, luminescence, HTS. Caspase-Glo 3/7 luminescence, 3 h; percent of clofoctol response, vehicle zero. caspase activation, % (concentration not given with the values). 0.066% of 330,000 active;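 active = over half of replicate activation scores above 10%, or exactly half above 10 with the replicate mean above 10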
Efflux pump mplx – inhibitors of Candida efflux pumps in yeast, primary screen, S. cerevisiae, Nile Red, multiplex | S. cerevisiae Candida pump triplex | inhibition, % at 10 µM | 0.44% of 330,000 active;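 active = plate passing quality check with inhibition over a set limit, or well fluorescence over plate mean plus 4 SD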;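 note: Nile Red retained in pooled yeast measured as flow cytometry median fluorescence; higher means more Nile Red kept so more efflux inhibition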
ALR H2O2 inh – inhibitors of human ALR sulfhydryl oxidase, primary screen, biochemical, H2O2 detection, HRP-luminol luminescence, single point; purified ALR, DTT oxidation; 3.8% of 290,000 active; inhibition, % (no concentration beside the values);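 active = mean replicate inhibition above about 79%, with every replicate also reaching it, limit read from the data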
AHR act cf – AHR activators, confirmation, cell-based, luminescence, luciferase reporter, human | shares compounds with AHR act | human cells, AHR-responsive luciferase reporter | activation, % at 9 µM | 87% of 2,300 active | AID 2845, 2010; in the data active = activation above about 49%;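 note: HepG2 hepatoma cells carrying a DRE-driven firefly luciferase reporter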
PXR act counter – human PXR activators, counter-screen for AHR activator project, cell-based, luciferase luminescence. shares compounds with AHR act. cell-based PXR reporter. activation, % at 11.6 µM. 88% of 2,300 active; in the data active = activation above about 11%;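 note: human hepatoma DPX-2 cells expressing full-length human PXR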
Yeast cmpd fluor – compound fluorescence in yeast efflux pump counter-screen; 4% of 1,700 active; fluorescence ratio to DMSO, % at 10 µM; S. cerevisiae AD/pABC3, flow cytometry; AID 588517; shares compounds with Efflux pump mplx;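 active = fluorescence ratio to DMSO above its plate's cutoff, the plate mean ratio plus 5 SD, cut at about 210% in these data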;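 note: unstained yeast with no Nile Red so the signal is compound autofluorescence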
CaMdr1 efflux inh – inhibitors of Candida albicans Mdr1 efflux, confirmation, flow cytometry, singleplex, Cherry Pick1 set. 1% of 1,700 active. S. cerevisiae AD/CaMDR1, Nile Red efflux. inhibition, % at 10 µM. AID 588518, 2011. shares compounds with Efflux pump mplx; in the data active = inhibition above about 26%;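 note: higher means more Nile Red retained so more efflux inhibition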
Cdr2 pump inh – inhibitors of Candida albicans Cdr2 efflux pump, confirmation, S. cerevisiae AD/CaCDR2, flow cytometry, cherry pick 1, singleplex; shares compounds with Efflux pump mplx; Nile Red retention; Nile Red retention ratio vs DMSO, % at 10 µM; 4% of 1,700 active; AID 588520, 2011; in the data active = Nile Red retention ratio vs DMSO above about 190%;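 note: higher ratio means more blocking of Cdr2 efflux of the dye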
Cdr1 pump inh – inhibitors of Candida albicans Cdr1 efflux pump, confirmation, S. cerevisiae AD/CaCDR1, flow cytometry, cherry pick 1, singleplex; AID 588522, 2011; Nile Red efflux; inhibition, % at 10 µM; shares compounds with Efflux pump mplx; 1% of 1,700 active;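 active = inhibition above the screen-wide mean plus twice its standard deviation, cut at about 32% in these data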
A number is an active result.

What do the screens show for `Cc1ocnc1C(=O)Nc1ccc(Cl)cc1`?
AHR act: 103.8; VLA-4 inh: inactive; SUMO Mot1 rescue: inactive; Bfl-1 A1 inh: inactive; Efflux pump mplx: 9.8; ALR H2O2 inh: inactive; AHR act cf: 66.1; PXR act counter: 25.1; Yeast cmpd fluor: inactive; CaMdr1 efflux inh: inactive; Cdr2 pump inh: inactive; Cdr1 pump inh: inactive

How did N#CCCn1cc(/C=C2\NC(=S)N(c3ccccc3)C2=O)c(-c2ccc(-c3ccccc3)cc2)n1 do in these assays?
AHR act: inactive; VLA-4 inh: inactive; SUMO Mot1 rescue: inactive; Bfl-1 A1 inh: inactive; Efflux pump mplx: inactive; ALR H2O2 inh: inactive

What do the screens show for `Cc1cccc(N2N=C(C(=O)Nc3ccc(Cl)c(S(=O)(=O)N4CCOCC4)c3)CCC2=O)c1`?
AHR act: inactive; VLA-4 inh: inactive; SUMO Mot1 rescue: inactive; Bfl-1 A1 inh: inactive; Efflux pump mplx: inactive; ALR H2O2 inh: inactive

What do the screens show for `CC(=O)c1ccc(N2CCN(C(C)C(=O)Nc3ccc4c(c3)OCCO4)CC2)cc1` (centres undefined)?
AHR act: inactive; VLA-4 inh: inactive; SUMO Mot1 rescue: inactive; Bfl-1 A1 inh: inactive; Efflux pump mplx: inactive; ALR H2O2 inh: inactive

How did COc1ccc(-c2nc(CCl)cs2)cc1 do in these assays?
AHR act: inactive; VLA-4 inh: inactive; SUMO Mot1 rescue: inactive; Bfl-1 A1 inh: inactive; Efflux pump mplx: inactive

How did c1csc(-c2nc3c4ccccc4c4ccccc4c3[nH]2)c1 do in these assays?
AHR act: 112.2; VLA-4 inh: inactive; SUMO Mot1 rescue: inactive; Bfl-1 A1 inh: inactive; Efflux pump mplx: 0.4; AHR act cf: 95.8; PXR act counter: 25.1; Yeast cmpd fluor: inactive; CaMdr1 efflux inh: inactive; Cdr2 pump inh: inactive; Cdr1 pump inh: inactive

Results for CN(C)c1nc2c(c(=O)[nH]c(=O)n2C)n1CCOc1ccccc1 ?
AHR act: inactive; VLA-4 inh: inactive; SUMO Mot1 rescue: inactive; Bfl-1 A1 inh: inactive; Efflux pump mplx: inactive; ALR H2O2 inh: inactive

What do the screens show for `O=C(CC1Sc2ccccc2NC1=O)Nc1ccccc1[N+](=O)[O-]` (centres undefined)?
AHR act: 151.5; VLA-4 inh: inactive; SUMO Mot1 rescue: inactive; Bfl-1 A1 inh: inactive; Efflux pump mplx: 17.7; ALR H2O2 inh: inactive; AHR act cf: 111.2; PXR act counter: 37.6; Yeast cmpd fluor: inactive; CaMdr1 efflux inh: inactive; Cdr2 pump inh: inactive; Cdr1 pump inh: inactive

How did COc1ccc(N(CC(=O)NCc2ccc(C)cc2)S(=O)(=O)c2c(C)[nH]c(=O)[nH]c2=O)cc1 do in these assays?
AHR act: inactive; VLA-4 inh: inactive; Efflux pump mplx: inactive; ALR H2O2 inh: inactive

How did CN1CCc2nc(NC(=O)COc3ccc4ccccc4c3)sc2C1 do in these assays?
AHR act: inactive; VLA-4 inh: inactive; SUMO Mot1 rescue: inactive; Bfl-1 A1 inh: inactive; Efflux pump mplx: inactive; ALR H2O2 inh: inactive

Results for CCc1c(C)nc2cc(-c3cc(OC)cc(OC)c3)nn2c1N1CCN(CCN2CCOCC2)CC1 ?
AHR act: inactive; VLA-4 inh: inactive; SUMO Mot1 rescue: inactive; Bfl-1 A1 inh: inactive; Efflux pump mplx: 1.6; Yeast cmpd fluor: inactive; CaMdr1 efflux inh: inactive; Cdr2 pump inh: inactive; Cdr1 pump inh: inactive

How did Cn1cnc([N+](=O)[O-])c1Oc1cccc2ccccc12 do in these assays?
AHR act: 82.4; VLA-4 inh: inactive; SUMO Mot1 rescue: inactive; Bfl-1 A1 inh: inactive; Efflux pump mplx: 1.1; ALR H2O2 inh: inactive; AHR act cf: 81.9; PXR act counter: 20.6; Yeast cmpd fluor: inactive; CaMdr1 efflux inh: inactive; Cdr2 pump inh: inactive; Cdr1 pump inh: inactive

Results for c1ccc(-c2cnnc(SCc3cn4cccnc4n3)n2)cc1 ?
AHR act: inactive; VLA-4 inh: inactive; SUMO Mot1 rescue: inactive; Bfl-1 A1 inh: inactive; Efflux pump mplx: inactive; ALR H2O2 inh: inactive

What do the screens show for `O=C(CCN1CCOCC1)NNC(=O)c1ccc([N+](=O)[O-])cc1[N+](=O)[O-]`?
AHR act: inactive; VLA-4 inh: inactive; SUMO Mot1 rescue: inactive; Bfl-1 A1 inh: inactive; Efflux pump mplx: inactive; ALR H2O2 inh: inactive

How did CC(=O)c1cccc(NC(=O)CSc2nc(=O)n(CCN3CCOCC3)c3c2CCC3)c1 do in these assays?
AHR act: inactive; VLA-4 inh: inactive; SUMO Mot1 rescue: inactive; Bfl-1 A1 inh: inactive; Efflux pump mplx: inactive; ALR H2O2 inh: inactive

How did Cc1ccc(/C=C/c2ccc(N(C)C)cc2)[n+](C)c1 do in these assays?
AHR act: inactive; VLA-4 inh: inactive; SUMO Mot1 rescue: inactive; Bfl-1 A1 inh: inactive; Efflux pump mplx: 4.4; ALR H2O2 inh: 99; Yeast cmpd fluor: active; CaMdr1 efflux inh: 34; Cdr2 pump inh: inactive; Cdr1 pump inh: inactive

How did CCN1C(=O)[C@H]2[C@H]3[C@H](O)[C@H](O)C/C(=N\OC[C@@H](C)[C@H](OCc4ccccc4)C(C)C)[C@@H]3CC[C@H]2C1=O do in these assays?
AHR act: inactive; SUMO Mot1 rescue: inactive; Bfl-1 A1 inh: inactive

Results for Cc1ccc2nc(C(Cl)(Cl)Cl)nc(N/N=C/c3ccncc3)c2c1 ?
AHR act: 92.5; VLA-4 inh: inactive; SUMO Mot1 rescue: inactive; Bfl-1 A1 inh: inactive; Efflux pump mplx: 0.4; ALR H2O2 inh: inactive; AHR act cf: 109.7; PXR act counter: 15.4; Yeast cmpd fluor: inactive; CaMdr1 efflux inh: inactive; Cdr2 pump inh: inactive; Cdr1 pump inh: inactive
